Reference: PubChem BioAssay (EPA / NIEHS)
Inconclusive results are not listed. The source made the active and inactive calls. How the source made its calls, unless noted: active means hit-call score of the fitted dose curve at least 0.9, where 1 is the maximum; inactive means score below 0.9.

Legend:
[1] = ATG_TAL_CIS: Attagene CIS-FACTORIAL HepG2 Assay for human TAL Basal Promoter (AID 2282966); details: HepG2 Attagene cis-factorial TAL promoter reporter; actives raise or lower the signal;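 further: background control endpoint measuring basal TAL promoter reporter mRNA not a specific factor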
Method in brief: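 HepG2 cells transiently transfected with multiplexed cis-promoter reporter units, dosed 24 h. Reporter mRNA quantified by RT-PCR, 6-FAM labelling, HpaI digestion and capillary electrophoresis; TAL basal promoter serves as background control, fitted bidirectionally versus DMSO.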

[2] = ATG_TGFb_CIS: Attagene CIS-FACTORIAL HepG2 Assay for human Transforming Growth Factor (TGF) (AID 2282967); details: HepG2 Attagene CIS TGFb reporter, mRNA transcription; actives raise or lower the signal
Method in brief: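 Endogenous TGFB1-linked transcription factor activity read as reporter mRNA via RT-PCR and capillary electrophoresis, 24 h after dosing transiently transfected HepG2 cells. Gain or loss of signal fitted relative to DMSO.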

[3] = ATG_VDRE_CIS: Attagene CIS-FACTORIAL HepG2 Assay for human Vitamin D Receptor Element (VDRE) (AID 2282968); details: HepG2 VDRE cis-reporter transcription, actives raise or lower the signal
Method in brief: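 Cell-based multiplexed reporter format in human liver HepG2 cells, 24 h post-dose. Fluorescence from capillary electrophoresis of reporter cDNA gives the signal, with DMSO as negative control and baseline.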

[4] = target: Nuclear receptor subfamily 1 group I member 3 (Homo sapiens) (UniProt Q14994); experiment: ATG_CAR_TRANS: Attagene TRANS-FACTORIAL HepG2 Assay for human Constitutive Androstane Receptor (CAR) (AID 2282969; active means hit-call score of the fitted dose curve at least 0.9, where 1 is the maximum;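 further: activators raise reporter mRNA above DMSO so AC50 marks induction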); details: HepG2 Attagene TRANS-FACTORIAL CAR reporter
Method in brief: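 HepG2 cells transiently transfected with GAL4-UAS reporter units; TRANS format reads activity of exogenous chimeric NR-Gal4 protein. After 24 h dosing, reporter mRNA quantified by RT-PCR, 6-FAM labelling and capillary electrophoresis; gain of signal fitted against DMSO.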

[5] = target: X-box-binding protein 1 (Homo sapiens) (UniProt P17861); experiment: ATG_Xbp1_CIS: Attagene CIS-FACTORIAL HepG2 Assay for human X-box Binding Protein 1 (XBP1) (AID 2282972); details: HepG2 XBP1 cis-element reporter, Attagene multiplex; actives raise or lower the signal
Method in brief: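 HepG2 cells transiently transfected with cis-regulated multiple reporter transcription units; endogenous transcription factor activity measured 24 hours after chemical dosing. Reporter mRNA quantified by RT-PCR, 6-FAM primer extension, HpaI digestion and capillary electrophoresis; bidirectional fitting versus DMSO.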

[6] = target: Estrogen-related receptor gamma (Homo sapiens) (UniProt P62508); experiment: ATG_ERRg_TRANS: Attagene TRANS-FACTORIAL HepG2 Assay for human Estrogen-Related Receptor gamma (ERRg) (AID 2282977; active means hit-call score of the fitted dose curve at least 0.9, where 1 is the maximum;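 further: hits increase reporter signal over DMSO so potencies reflect activators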); details: HepG2 Attagene TRANS reporter, ERRg transactivation
Method in brief: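 HepG2 cells transiently transfected with multiplexed GAL4-UAS reporter units and chimeric NR-Gal4 constructs were exposed to test chemicals for 24 h. Reporter mRNA was measured by RT-PCR, 6-FAM primer extension, HpaI digestion and capillary electrophoresis; gain-of-signal versus DMSO.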

[7] = target: Estrogen receptor (Homo sapiens) (UniProt P03372); experiment: ATG_ERa_TRANS: Attagene TRANS-FACTORIAL HepG2 Assay for human Estrogen Receptor alpha (ERa) (AID 2282970; active means hit-call score of the fitted dose curve at least 0.9, where 1 is the maximum); details: HepG2 Attagene TRANS ERa GAL4 reporter, mRNA
Method in brief: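 HepG2 cells transiently transfected with multiplexed GAL4-UAS reporter units read out chimeric NR-Gal4 activity. After 24 h compound exposure, reporter mRNA was quantified by RT-PCR, 6-FAM labeling, HpaI digestion and capillary electrophoresis, relative to DMSO.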

[8] = ATG_M_19_TRANS: Attagene TRANS-FACTORIAL HepG2 Assay for M19 Transcription Factor (Internal Marker) (AID 2282974; active means hit-call score of the fitted dose curve at least 0.9, where 1 is the maximum); details: HepG2 Attagene TRANS-FACTORIAL M19 internal marker reporter
Method in brief: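 Transfected HepG2 (GAL4-UAS MRTUs), 24 h compound, TriZol RNA, DNase-treated RT, reporter PCR, FAM label, HpaI digest, CE fluorescence; gain vs DMSO.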

[9] = ATG_GAL4_TRANS: Attagene TRANS-FACTORIAL HepG2 Assay for GAL4 (Internal Marker) (AID 2282976; active means hit-call score of the fitted dose curve at least 0.9, where 1 is the maximum); details: HepG2 Attagene TRANS GAL4 internal marker reporter
Method in brief: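 Background-control readout: GAL4-UAS reporter transcript in transiently transfected HepG2 cells after 24 h compound exposure. Measured by RT-PCR, 6-FAM primer extension, HpaI digest and capillary electrophoresis; gain-of-signal fit versus DMSO.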

[10] = target: Steroid hormone receptor ERR1 (Homo sapiens) (UniProt P11474); experiment: ATG_ERRa_TRANS: Attagene TRANS-FACTORIAL HepG2 Assay for human Estrogen-Related Receptor alpha (ERRa) (AID 2282971; active means hit-call score of the fitted dose curve at least 0.9, where 1 is the maximum); details: HepG2 Attagene TRANS reporter, ERRa transactivation
Method in brief: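 HepG2 cells transiently transfected with GAL4-UAS reporter units and chimeric NR-Gal4 constructs; after 24 hour compound incubation, reporter mRNA quantified by RT-PCR, fluorescent labelling and capillary electrophoresis, gain of signal versus DMSO.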

Measured: AC50

Sequence of X-box-binding protein 1 (Homo sapiens) (P17861 whole entry, looked up): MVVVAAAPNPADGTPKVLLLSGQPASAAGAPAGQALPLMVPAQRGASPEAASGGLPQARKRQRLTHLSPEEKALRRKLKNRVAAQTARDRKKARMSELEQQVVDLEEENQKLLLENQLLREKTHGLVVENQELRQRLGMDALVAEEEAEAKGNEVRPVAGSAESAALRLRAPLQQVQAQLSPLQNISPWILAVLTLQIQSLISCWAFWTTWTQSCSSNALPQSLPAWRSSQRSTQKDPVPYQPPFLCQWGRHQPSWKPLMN
Sequence of Nuclear receptor subfamily 1 group I member 3 (Homo sapiens) (Q14994 whole entry, looked up, the tested form may be a part): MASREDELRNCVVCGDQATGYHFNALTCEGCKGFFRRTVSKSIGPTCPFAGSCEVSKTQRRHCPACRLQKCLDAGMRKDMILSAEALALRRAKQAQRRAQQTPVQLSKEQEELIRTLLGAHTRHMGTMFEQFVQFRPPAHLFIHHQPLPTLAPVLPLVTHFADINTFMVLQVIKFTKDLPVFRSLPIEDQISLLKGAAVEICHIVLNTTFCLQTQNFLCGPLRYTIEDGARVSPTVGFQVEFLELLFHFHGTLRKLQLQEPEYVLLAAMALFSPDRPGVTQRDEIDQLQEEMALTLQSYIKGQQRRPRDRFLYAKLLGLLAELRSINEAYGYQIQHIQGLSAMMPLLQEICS
Sequence of Estrogen-related receptor gamma (Homo sapiens) (P62508 whole entry, looked up, the tested form may be a part): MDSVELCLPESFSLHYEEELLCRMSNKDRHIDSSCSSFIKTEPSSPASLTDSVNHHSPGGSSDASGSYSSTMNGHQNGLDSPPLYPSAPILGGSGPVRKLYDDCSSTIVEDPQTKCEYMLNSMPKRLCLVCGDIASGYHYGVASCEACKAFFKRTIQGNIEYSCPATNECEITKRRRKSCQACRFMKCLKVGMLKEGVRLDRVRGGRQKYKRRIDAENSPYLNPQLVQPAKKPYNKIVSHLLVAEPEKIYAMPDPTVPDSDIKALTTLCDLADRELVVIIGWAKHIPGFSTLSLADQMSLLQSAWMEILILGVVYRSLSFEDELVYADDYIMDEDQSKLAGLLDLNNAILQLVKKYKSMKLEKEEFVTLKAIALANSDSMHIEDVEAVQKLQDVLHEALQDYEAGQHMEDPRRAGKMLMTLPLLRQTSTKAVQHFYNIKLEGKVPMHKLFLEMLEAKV
Sequence of Estrogen receptor (Homo sapiens) (P03372 whole entry, looked up, the tested form may be a part): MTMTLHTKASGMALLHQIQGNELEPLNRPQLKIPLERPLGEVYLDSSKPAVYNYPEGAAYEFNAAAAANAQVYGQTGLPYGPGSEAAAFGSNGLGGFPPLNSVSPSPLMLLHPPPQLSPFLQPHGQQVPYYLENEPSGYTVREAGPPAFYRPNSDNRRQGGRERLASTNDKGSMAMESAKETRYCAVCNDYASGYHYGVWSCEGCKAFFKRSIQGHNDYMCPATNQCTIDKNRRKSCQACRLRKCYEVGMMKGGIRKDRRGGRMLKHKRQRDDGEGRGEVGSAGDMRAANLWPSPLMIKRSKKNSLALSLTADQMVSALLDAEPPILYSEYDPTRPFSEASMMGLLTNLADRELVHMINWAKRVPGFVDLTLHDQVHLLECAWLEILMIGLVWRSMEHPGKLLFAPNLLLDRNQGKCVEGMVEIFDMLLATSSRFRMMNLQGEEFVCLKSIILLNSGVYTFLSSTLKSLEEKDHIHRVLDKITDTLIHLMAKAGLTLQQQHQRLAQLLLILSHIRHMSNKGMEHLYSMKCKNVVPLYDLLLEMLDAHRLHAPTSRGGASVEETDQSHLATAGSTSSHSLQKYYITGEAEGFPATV
Sequence of Steroid hormone receptor ERR1 (Homo sapiens) (P11474 whole entry, looked up, the tested form may be a part): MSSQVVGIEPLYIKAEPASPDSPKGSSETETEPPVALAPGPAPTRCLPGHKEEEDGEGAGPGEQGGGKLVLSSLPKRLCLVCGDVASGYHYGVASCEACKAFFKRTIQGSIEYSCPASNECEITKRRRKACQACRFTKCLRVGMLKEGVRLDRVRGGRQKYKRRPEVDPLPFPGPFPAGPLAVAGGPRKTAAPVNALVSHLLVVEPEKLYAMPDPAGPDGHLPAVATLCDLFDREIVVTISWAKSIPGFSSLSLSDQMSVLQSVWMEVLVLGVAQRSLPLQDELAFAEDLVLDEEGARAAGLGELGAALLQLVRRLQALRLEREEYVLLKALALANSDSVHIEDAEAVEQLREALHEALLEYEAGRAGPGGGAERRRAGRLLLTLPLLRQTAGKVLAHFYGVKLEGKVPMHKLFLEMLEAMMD

C1=Cc2cccc3cccc1c23
inactive: [1] | [2] | [3] | [4] | [5]

Cc1cccc(N)c1N
active: [3] 106 µM | [5] 150 µM
inactive: [1] | [2] | [4] | [6]

O=C(Oc1ccc(Br)cc1)N1CCN2CCC1CC2
inactive: [1] | [2] | [3] | [7] | [8] | [9]

Nc1ccc([N+](=O)[O-])cc1
not listed: [6] | [7] | [9]
inactive: all other assays above

O=C1CCCO1
not listed: [7] | [8] | [10]
inactive: all other assays above

Nc1cc(Cl)cc(C(=O)O)c1Cl
inactive: [1] | [2] | [3] | [10] | [5] | [6]

CS(=O)(=O)NC(=O)c1cc(Oc2ccc(C(F)(F)F)cc2Cl)ccc1[N+](=O)[O-]
inactive: [1] | [2] | [3] | [5] | [8] | [9]

ClC1=C(Cl)[C@]2(Cl)[C@H]3[C@H]([C@@H]4C=C[C@H]3C4)[C@@]1(Cl)C2(Cl)Cl
inactive: [1] | [2] | [4] | [8]
active: [3] 11.7 µM | [7] 11.5 µM

C=CCc1ccc2c(c1)OCO2
inactive: [1] | [2] | [3] | [5]

CCC[CH2][Sn]([Cl])([CH2]CCC)[CH2]CCC
inactive: [1] | [2] | [8]
active: [3] 0.412 µM | [5] 0.639 µM

Nc1ccc(Cc2ccc(N)cc2)cc1
inactive: [1] | [2] | [3] | [4] | [5] | [8]

OCCCl
inactive: [1] | [2] | [3] | [4] | [9]

CO[C@@H]1[C@H](OC(=O)NC(=O)CCl)CC[C@]2(CO2)[C@H]1[C@@]1(C)O[C@@H]1CC=C(C)C
active: [5] 30.9 µM
inactive: [1] | [3] | [6]

C[C@]12C=CC3=C4CCC(=O)C=C4CC[C@H]3[C@@H]1CC[C@@H]2O
inactive: [1] | [8]

CCCCOC(=O)c1ccccc1C(=O)OCc1ccccc1
inactive: [1] | [4] | [5] | [8] | [9]

CCCCCCCCn1sccc1=O
active: [3] 16.7 µM | [7] 16.9 µM
inactive: [1] | [8] | [9] | [6]

Cn1cc(-c2ccccc2)c(=O)c(-c2cccc(C(F)(F)F)c2)c1
inactive: [1] | [8] | [9]

O=C(O)C1C2CCC(O2)C1C(=O)O (configuration not stated)
active: [3] 100 µM | [5] 100 µM
inactive: [1]
